From PubChem BioAssay
A350 autofl: A350 region autofluorescence | max dye-equivalent concentration, M | 11% of 59,000 active | Compound autofluorescence, 340/450 nm, Alexa 350 dye-equivalents; stronger effect = higher value | AID 590; in the data active = max dye-equivalent concentration above about 10 nM; inconclusive = mostly about 1.1 nM to 9.6 nM
4-MU autofl: 4-MU region autofluorescence; compound autofluorescence, 340/450 nm, 4-MU equivalents; stronger effect = higher value; max dye-equivalent concentration, M; 11% of 59,000 active; in the data active = max dye-equivalent concentration above about 10 nM; inconclusive = mostly about 1.1 nM to 9.6 nM
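Compounds in 100 mM Tris, pH 8.0, sat 15 min at room temperature before fluorescence was read at 340 nm excitation/450 nm emission; a per-plate six-point 4-MU standard curve converted signals to dye-equivalent concentration at each compound concentration.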
HSD17B inh: inhibitors of human HSD17B10 dehydrogenase | Q99714 | Potency, µM (doses to about 57.1 µM), for the others: top-dose activity change, negative = inhibition, most hits filed as inhibitors | recombinant HSD17B10, NADH fluorescence kinetic | 7.6% of 75,000 active;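 note: the protocol describes HADH2 (HSD17B10) and not the HSD17B4 of the title; potency is the fitted concentration of half-maximal effect; % is set by controls: 0 for no effect and ±100 for the full control effect; nearly all actives have a fitted effect of over 70% in size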
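20 nM HADH2, pH 9.0 Tris/Tween; cpd preinc 15 min RT; start w/ 1 mM NAD+ + 90 uM b-hydroxybutyryl-CoA; kinetic fluor ex360/em450 q30s x 4 min; delta last-first.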
HADH2 inhib: HADH2 (human) dehydrogenase inhibition. Q99714. Potency, µM (doses to about 57.1 µM), for the others: at the top dose activity change, negative = inhibition, most hits filed as inhibitors. 3.4% of 73,000 active. recombinant HADH2, NADH fluorescence, beta-hydroxybutyryl-CoA; note: potency is the fitted concentration of half-maximal effect; % is set by controls: 0 for no effect and ±100 for the full control effect; nearly all actives have a fitted effect of over 60% in size
Target sequence (Q99714 whole entry, looked up, one chain of several): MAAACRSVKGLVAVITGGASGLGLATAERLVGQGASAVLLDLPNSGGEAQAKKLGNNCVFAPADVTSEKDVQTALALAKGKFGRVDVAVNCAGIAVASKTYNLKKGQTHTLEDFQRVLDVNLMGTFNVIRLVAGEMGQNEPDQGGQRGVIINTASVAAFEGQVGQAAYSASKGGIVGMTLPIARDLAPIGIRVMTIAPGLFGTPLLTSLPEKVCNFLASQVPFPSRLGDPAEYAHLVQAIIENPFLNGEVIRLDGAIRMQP
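His-tagged recombinant enzyme from E. coli, 20 nM, preincubated 15 min RT with compound; reaction started with 1 mM NAD+ and 90 uM beta-hydroxybutyryl-CoA in 100 mM Tris-HCl pH 9.0. NADH fluorescence (ex 360/em 450) read over 4 min; last-minus-first difference.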
CRE Fsk mod: CRE-bla signaling modulation under forskolin stimulation | CHO CRE-bla reporter (cAMP response element driving beta-lactamase), forskolin EC10, beta-lactamase ratio | 2.5% of 71,000 active | Potency, µM (titrated, usually from 38.2 µM), for inactives: at the top dose activity change, negative = inhibition, usual class: activators | AID 662; active = well fitted activation curve with a large enough effect in the signal ratio, with a control signal flat, not every such curve was filed as active; inconclusive = small, poorly fitted or top-dose-only effect, or effect the other way, or a change in a side signal; the % refers to the signal ratio; note: potency is the fitted concentration of half-maximal effect; % of control where 0% means no effect
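AC50 values, positive or negative, reflect shifts in EC10 NKH 477-induced CRE-bla reporter activity in CHO cells. Incubation lasted 3 h at 37 °C before CCF4 substrate (2 h, room temperature) and ratiometric 460/530 nm reading.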
AID923: qHTS Assay for Allosteric/Competitive Inhibitors of Caspase-1: Spectroscopic Profiling in AFC Spectral Region; compound fluorescence, AFC spectral region (405/520 nm); Potency, µM (titrated, usually from 57.5 µM), for inactives: at the top dose fluorescence increase, most hits filed as activators; AID 923, 2007; 1.1% of 75,000 active; note: potency is the fitted concentration of half-maximal effect; 0% is about no effect
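Baseline compound fluorescence (AFC region, 405 nm ex/520 nm em) taken from the intercept of kinetic reads with 50 nM caspase-1 and 5 uM Ac-WEHD-AFC; normalized to an on-plate AFC standard curve; compounds titrated up to 57 uM.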
* = called active by the depositor; [ ] = another dose, or the depositor's remark. A selection: hits, their analogues and other compounds. The true share with any hit is near 14%. Unless noted, calls come from the whole dose curve; as a rule, active = well fitted curve in the direction sought with a large enough effect; inconclusive = small, poorly fitted or top-dose-only effect, or another doubt; inactive = no such curve, though single readings can be large; an effect the other way counts as inactive or inconclusive.

For CN(C(=O)COC(=O)C1c2ccccc2Oc2ccccc21)C1CCS(=O)(=O)C1 (configuration not stated) the results were A350 autofl inconclusive, 4-MU autofl inconclusive, HSD17B inh -2%, HADH2 inhib 5%, CRE Fsk mod -9% and AID923 2%.
N=C1C(c2nc3ccccc3c(=O)[nH]2)=C(O)CN1CCO was read as A350 autofl inconclusive, 4-MU autofl inconclusive, HSD17B inh 3.2µM*, HADH2 inhib -11%, CRE Fsk mod -2% and AID923 2%.
For Cc1cc(NC(=O)c2ccc3nc(-c4ccccc4)c(-c4ccccc4)nc3c2)no1 the results were A350 autofl 8.5e-08M*, 4-MU autofl 9e-08M*, HSD17B inh 2%, HADH2 inhib -6%, CRE Fsk mod inconclusive and AID923 0%.
`CN1C(=O)c2ccccc2N(C)C1c1cccs1` (configuration not stated) gave A350 autofl 2e-06M*, 4-MU autofl 1.6e-06M*, HSD17B inh 32µM*, HADH2 inhib inconclusive, CRE Fsk mod 0% and AID923 17%.
`Cc1ccc2c(c1)cc(CN(Cc1ccco1)S(=O)(=O)c1ccccc1)c1nnnn12` gave A350 autofl inactive, 4-MU autofl inactive, HSD17B inh 0%, HADH2 inhib 17%, CRE Fsk mod 11% and AID923 2%.
For CS(=O)(=O)N1CCCC(C(=O)NCc2ccc(F)cc2Cl)C1 (configuration not stated) the results were A350 autofl inactive, 4-MU autofl inactive, HSD17B inh 2%, HADH2 inhib 3%, CRE Fsk mod 10µM* and AID923 -1%.
Screening CN(C)c1ccc(-c2nccc(NCc3ccccc3)n2)cc1 returned A350 autofl inconclusive, 4-MU autofl inconclusive, HSD17B inh 20µM*, HADH2 inhib -9%, CRE Fsk mod inconclusive and AID923 0%.
`O=c1[nH]c(CN2CCc3ccccc3C2)nc2ccccc12` gave A350 autofl 4.9e-08M*, 4-MU autofl 4.3e-08M*, HSD17B inh inconclusive, HADH2 inhib 10%, CRE Fsk mod -3% and AID923 3%.
Screening Cc1nn(CC(O)Cn2cnc3c2c(=O)n(C)c(=O)n3C)c(C)c1Br (configuration not stated) returned A350 autofl inactive, 4-MU autofl inactive, HSD17B inh 2%, HADH2 inhib -2%, CRE Fsk mod inconclusive and AID923 0%.
`COc1ccc(-c2cc(C(F)(F)F)n3nc(C)cc3n2)cc1` gave HSD17B inh 290%, HADH2 inhib -6%, CRE Fsk mod 10µM* and AID923 11%.
COc1cccc(C(=O)NCc2cccnc2)c1 was read as HSD17B inh 10%, HADH2 inhib 18% and AID923 4%.
Screening CCN(C(=O)c1cn(C)c(=O)c2cc(OC)c(OC)cc12)c1cc(C)ccc1C returned A350 autofl inactive, 4-MU autofl inactive, HSD17B inh -30%, HADH2 inhib -3%, CRE Fsk mod inconclusive and AID923 -1%.
Screening CCc1ccc2oc(-c3cc(N)ccc3O)nc2c1 returned A350 autofl inconclusive, 4-MU autofl inactive, HSD17B inh -9%, HADH2 inhib 2%, CRE Fsk mod -7% and AID923 3%.
Screening Cc1cccn2c(=O)c3cc(C(=O)N4c5ccccc5CC4C)n(C)c3nc12 (configuration not stated) returned A350 autofl inconclusive, 4-MU autofl 1e-08M*, HSD17B inh 12%, HADH2 inhib -4%, CRE Fsk mod inconclusive and AID923 3%.
Screening CC1=Nc2ccccc2N=C(NC(=O)CSc2nnnn2-c2ccccc2)C1c1ccccc1 (configuration not stated) returned A350 autofl inactive, 4-MU autofl inactive, HSD17B inh 4%, HADH2 inhib 8%, CRE Fsk mod inconclusive and AID923 1%.
For CCCCC(=O)Nc1cccc(NC(=O)c2ccc(Br)o2)c1 the results were A350 autofl inactive, 4-MU autofl inactive, HSD17B inh -23%, HADH2 inhib -3%, CRE Fsk mod -10% and AID923 0%.
Screening Cc1cc(=O)[nH]c(SCCOc2ccc3c(c2)CCC3)n1 returned A350 autofl inactive, 4-MU autofl inactive, HSD17B inh 12%, HADH2 inhib 3%, CRE Fsk mod -17% and AID923 -1%.
Screening Cc1ccc(S(=O)(=O)N(CC(O)CN2CCCC2)c2ccccc2)cc1 (configuration not stated) returned A350 autofl inactive, 4-MU autofl inactive, HSD17B inh 11%, HADH2 inhib 15%, CRE Fsk mod -6% and AID923 0%.
O=C(Cc1ccccc1)Nc1cccc(-c2nc3ncccc3o2)c1 was read as A350 autofl inactive, 4-MU autofl inactive, HSD17B inh 25µM*, HADH2 inhib 12%, CRE Fsk mod 8% and AID923 -1%.
O=C(O)c1ccncc1.O=C(O)c1ccncc1.[Cl][Pt]([Cl])([Cl])[Cl] was read as A350 autofl inactive, 4-MU autofl inactive, HSD17B inh -11%[11.4 µM], HADH2 inhib 0.5µM*, CRE Fsk mod 8%[7.6 µM] and AID923 -1%[11.5 µM].
Screening COc1cccc(-c2nnc3sc(C4CCCCC4)nn23)c1 returned A350 autofl inactive and 4-MU autofl inactive.
For Cc1cc(NC(=O)c2cc(-c3ccccn3)nc3ccccc23)no1 the results were A350 autofl inactive, 4-MU autofl inactive, HSD17B inh -4%, HADH2 inhib 3%, CRE Fsk mod inconclusive and AID923 2%.
CCc1ccc2[nH]c(=O)c(CN(CCCN3CCOCC3)C(=O)Nc3ccccc3)cc2c1 was read as A350 autofl inactive, 4-MU autofl inactive, HSD17B inh -10%, HADH2 inhib -1%, CRE Fsk mod inconclusive and AID923 -2%.
Screening Cc1cccc(CNc2ccnc(-c3ccc(N(C)C)cc3)n2)c1 returned A350 autofl inconclusive, 4-MU autofl inconclusive, HSD17B inh 25µM*, HADH2 inhib inconclusive, CRE Fsk mod inconclusive and AID923 3%.
`Cc1ccc(-c2c(C#N)c(N)nc3c2CCCCCC3)o1` gave HSD17B inh 20µM*, HADH2 inhib 7%, CRE Fsk mod inconclusive and AID923 4%.
Screening O=C(c1ccccc1)N1CCN(C2CC(=O)N(CCc3ccccc3)C2=O)CC1 (configuration not stated) returned HSD17B inh 1%, HADH2 inhib 10%, CRE Fsk mod -2% and AID923 1%.
`CCCn1c(-c2ccc(F)cc2)nc2c(NCCN(C)C)nc(C)nc21` gave HSD17B inh 20µM*, HADH2 inhib 18%, CRE Fsk mod 12% and AID923 -1%.
Screening CCOC(=O)c1cc(=O)n2nc(-c3ccc(C)cc3)nc2s1 returned A350 autofl inconclusive, 4-MU autofl inconclusive, HSD17B inh -11%, HADH2 inhib -20%, CRE Fsk mod -5% and AID923 0%.
